This note sets out measurements from PubChem BioAssay.

Test [1] is described as follows: small molecules captured by biotinylated probe aFSTL3 – biochemical, small-molecule microarray, fluorescence 635/667, stem cell growth factor project, primary screen (AID 1064).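 Also: measures binding of the biotinylated anti-FSTL3 antibody to printed compounds.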 Particulars: higher = more signal.
Test [2] in a line: binders from COS7 lysate, DM2A8 probe, primary screen, torsin A project, cell lysate, small-molecule microarray, fluorescence 635/667 (AID 1065). The conditions noted are these: higher = more signal, COS7 lysate expressing mutant human TOR1A.
A short description of test [3]: small molecules captured by biotinylated probe aFGF2 – biochemical, small-molecule microarray, fluorescence 635/667, stem cell growth factor project, primary screen (AID 1067).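 Also: measures binding of biotinylated aFGF2 protein to printed compounds on slides; z-score merges feature fluorescence and signal-to-noise across triplicate slides.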 The conditions noted are these: higher = more signal.
Test [4] in a line: small molecules captured by biotinylated probe aFGF10 – biochemical, small-molecule microarray, fluorescence 635/667, stem cell growth factor project, primary screen (AID 1071).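 Also: score merges 667 nm spot intensity and signal to noise from triplicate slides.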 The conditions noted are these: higher = more signal.
In test [5] the target is Neurogenic locus notch homolog protein 2 (Homo sapiens) (UniProt Q04721). The test can be described thus: small molecules binding Notch2 protein – biochemical, small-molecule microarray, 635 nm fluorescence, stem cell growth factors, primary screen (AID 1073). Particulars: higher = more signal.
Chain of Neurogenic locus notch homolog protein 2 (Homo sapiens) (Q04721 whole entry, looked up, canonical isoform): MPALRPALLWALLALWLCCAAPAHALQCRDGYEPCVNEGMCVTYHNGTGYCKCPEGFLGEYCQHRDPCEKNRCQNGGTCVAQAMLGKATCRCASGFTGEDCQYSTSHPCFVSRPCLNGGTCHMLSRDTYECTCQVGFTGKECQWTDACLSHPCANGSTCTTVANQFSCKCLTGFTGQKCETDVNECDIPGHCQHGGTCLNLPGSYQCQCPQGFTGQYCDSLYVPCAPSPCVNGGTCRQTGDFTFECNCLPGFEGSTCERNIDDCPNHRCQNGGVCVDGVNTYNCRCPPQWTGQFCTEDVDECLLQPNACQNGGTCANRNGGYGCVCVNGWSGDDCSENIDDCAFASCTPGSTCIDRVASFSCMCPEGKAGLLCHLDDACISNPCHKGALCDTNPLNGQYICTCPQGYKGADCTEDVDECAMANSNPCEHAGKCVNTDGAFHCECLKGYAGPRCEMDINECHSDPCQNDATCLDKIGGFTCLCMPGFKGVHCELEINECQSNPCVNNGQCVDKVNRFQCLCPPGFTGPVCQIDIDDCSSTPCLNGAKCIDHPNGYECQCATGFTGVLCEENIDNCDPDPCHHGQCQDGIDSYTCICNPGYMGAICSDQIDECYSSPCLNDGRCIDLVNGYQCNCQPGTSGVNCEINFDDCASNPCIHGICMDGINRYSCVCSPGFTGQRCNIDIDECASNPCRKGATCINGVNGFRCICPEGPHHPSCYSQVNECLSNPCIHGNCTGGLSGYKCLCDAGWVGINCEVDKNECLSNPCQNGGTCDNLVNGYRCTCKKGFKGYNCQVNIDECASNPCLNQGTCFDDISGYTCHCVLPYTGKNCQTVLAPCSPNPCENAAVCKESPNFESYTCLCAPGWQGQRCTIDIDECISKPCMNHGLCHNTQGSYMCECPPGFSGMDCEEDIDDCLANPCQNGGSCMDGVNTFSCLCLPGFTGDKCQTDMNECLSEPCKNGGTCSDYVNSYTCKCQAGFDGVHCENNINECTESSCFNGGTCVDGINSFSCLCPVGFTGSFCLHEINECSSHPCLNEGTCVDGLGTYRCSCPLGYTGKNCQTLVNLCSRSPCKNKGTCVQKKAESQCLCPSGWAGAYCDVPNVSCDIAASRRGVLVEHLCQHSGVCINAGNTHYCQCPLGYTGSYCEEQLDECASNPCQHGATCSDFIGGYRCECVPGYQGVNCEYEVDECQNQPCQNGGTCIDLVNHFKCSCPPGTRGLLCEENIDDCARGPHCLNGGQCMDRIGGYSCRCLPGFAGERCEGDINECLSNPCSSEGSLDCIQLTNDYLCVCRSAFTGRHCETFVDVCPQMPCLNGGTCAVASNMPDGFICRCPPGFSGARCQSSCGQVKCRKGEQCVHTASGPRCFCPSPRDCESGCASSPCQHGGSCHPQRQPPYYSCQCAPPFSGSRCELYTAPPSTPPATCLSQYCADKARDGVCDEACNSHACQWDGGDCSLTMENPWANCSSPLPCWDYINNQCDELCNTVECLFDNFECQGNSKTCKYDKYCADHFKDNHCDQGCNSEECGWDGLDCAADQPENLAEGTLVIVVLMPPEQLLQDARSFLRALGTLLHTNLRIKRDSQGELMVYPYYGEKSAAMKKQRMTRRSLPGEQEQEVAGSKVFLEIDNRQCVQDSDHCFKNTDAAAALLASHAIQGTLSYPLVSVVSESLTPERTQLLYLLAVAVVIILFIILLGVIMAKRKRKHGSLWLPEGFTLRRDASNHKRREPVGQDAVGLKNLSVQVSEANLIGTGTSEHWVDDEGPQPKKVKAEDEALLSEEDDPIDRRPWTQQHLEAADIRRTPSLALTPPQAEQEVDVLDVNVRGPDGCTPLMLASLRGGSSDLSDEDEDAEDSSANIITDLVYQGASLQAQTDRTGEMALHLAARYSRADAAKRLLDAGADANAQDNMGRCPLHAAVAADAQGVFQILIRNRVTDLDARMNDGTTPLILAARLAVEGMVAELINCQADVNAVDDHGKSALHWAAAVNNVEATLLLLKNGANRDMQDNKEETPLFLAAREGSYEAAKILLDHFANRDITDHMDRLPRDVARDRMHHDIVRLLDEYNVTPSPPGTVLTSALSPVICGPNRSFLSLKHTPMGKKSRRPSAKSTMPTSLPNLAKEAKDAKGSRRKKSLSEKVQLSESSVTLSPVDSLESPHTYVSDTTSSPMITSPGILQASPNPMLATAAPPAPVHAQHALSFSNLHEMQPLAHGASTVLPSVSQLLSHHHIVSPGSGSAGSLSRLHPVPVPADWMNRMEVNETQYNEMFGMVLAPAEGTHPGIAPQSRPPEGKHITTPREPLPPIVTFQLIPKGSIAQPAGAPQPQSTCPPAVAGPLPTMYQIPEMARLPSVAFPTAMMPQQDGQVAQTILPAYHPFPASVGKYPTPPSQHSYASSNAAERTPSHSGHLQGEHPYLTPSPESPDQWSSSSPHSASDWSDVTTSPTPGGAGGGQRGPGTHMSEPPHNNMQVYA
For test [6], the target named is Pro-neuregulin-1, membrane-bound isoform (Homo sapiens) (UniProt Q02297). The test can be described thus: small molecules binding neuregulin-1 protein – biochemical, small-molecule microarray, fluorescence 635/667, psychiatric disease protein project, primary screen (AID 1075).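 Also: score combines 667 nm spot fluorescence with signal to noise.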 The conditions noted are these: NRG1 binding, 635 nm fluorescence, higher = more signal.

Test [7] deals with Neuregulin-1 EGF-like domain. The test can be described thus: small molecules binding NRG1 EGF domain – biochemical, small-molecule microarray, 635 nm fluorescence, primary screen (AID 1081).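 Also: binding of the protein to compounds printed on small-molecule microarray slides.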 The conditions noted are these: higher = more signal.
Test [8] in a line: FRG1 expression reporter modulators in myotubes – cell-based, C2C12 myotubes, firefly/Renilla luciferase, luminescence, FRG1 inhibition for FSHD, primary screen (AID 1084). The conditions noted are these: FRG1 promoter luciferase, higher = more signal, called active from +8 up or from −8 down.
The nature of test [9]: small molecules captured by biotinylated probe aFST – biochemical, small-molecule microarray, fluorescence 635/667, stem cell growth factor project, primary screen (AID 1086).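 Also: score merges 667 nm fluorescence with signal-to-noise of each printed compound spot.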 The conditions noted are these: higher = more signal.
Test [10] is described as follows: binders of probe aHhip on microarray, primary screen, stem cell growth factor project, biochemical, small-molecule microarray, fluorescence 635/667 (AID 1087).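 Also: score merges spot fluorescence at 667nm with spot signal to noise ratio.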 The conditions noted are these: higher = more signal.
Test [11] has as its system PRMT1 (protein arginine N-methyltransferase 1). The test can be described thus: small molecules binding arginine methyltransferase PRMT1 – biochemical, small-molecule microarray, 635 nm fluorescence, primary screen (AID 1088).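 Also: binding of Prmt1 protein to compounds spotted on small-molecule microarray slides.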 Particulars: higher = more signal.
The nature of test [12]: growth effects on S. cerevisiae YJM789 – YJM789 clinical isolate, OD600, 24 h, basal, primary screen (AID 1089).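 Also: growth of clinical yeast isolate S. cerevisiae YJM 789 seeded 1000 cells per well; test concentration not given here.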 Particulars: higher = more signal, called active from +8 up or from −8 down.
The nature of test [13]: S. pombe growth modifiers, basal conditions – strain 972, OD600, 24 h, no modulator, primary screen (AID 1090).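 Also: basal condition with compound alone and no growth modifier present; test concentration not given here.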 The conditions noted are these: S. pombe 972 growth, higher = more signal, called active from +8 up or from −8 down.
Test [14] in a line: budding yeast growth modifiers under rapamycin – strain BY4716, OD600, 96 h, primary screen (AID 1091). Also: test concentration not given here. The conditions noted are these: S. cerevisiae BY4716 + rapamycin, higher = more signal, called active from +8 up or from −8 down.
The target in test [15] is Torsin-1A-interacting protein 2 (Homo sapiens) (UniProt Q8NFQ8). The test can be described thus: small molecules binding lysate-expressed LULL1 – cell lysate, human LULL1 lysate, 635/667 nm fluorescence, primary screen (AID 1092).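 Also: probe is lysate of COS7 cells overexpressing human LULL1; score merges per-feature 667 nm fluorescence with signal-to-noise.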 Particulars: small-molecule microarray, hLULL1 lysate binding, 635 nm fluorescence; higher = more signal.
Test [16] in a line: optical density change of DRC41 E. coli – strain DRC41, OD650, 24 h, E. coli filamentation project, primary screen (AID 1093).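 Also: MC1000 strain lacking acrAB efflux and sulA so SOS filamentation is blocked; test concentration not given here.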 Particulars: E. coli DRC41 growth, higher = more signal, called active from +8 up or from −8 down.
Test [17] is described as follows: probe aLefty2 binding to arrayed compounds – biochemical, biotinylated probe, 635/667 nm fluorescence, primary screen (AID 1094).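 Also: score merges spot fluorescence near 667 nm with spot signal-to-noise ratio.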 Particulars: small-molecule microarray, higher = more signal.
Test [18] relates to Noggin (protein binding on small-molecule microarray). The test is described as follows: small molecules binding Noggin protein – biochemical, 635/667 nm fluorescence, primary screen (AID 1095).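 Also: score merges 667 nm feature fluorescence with signal to noise over triplicate slides.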 The conditions noted are these: 635 nm fluorescence, higher = more signal.
Test [19] concerns the target Neurogenic locus notch homolog protein 3 (Homo sapiens) (UniProt Q9UM47). The test is described as follows: small molecules binding NOTCH3 protein – biochemical, 635/667 nm fluorescence, primary screen (AID 1096). The conditions noted are these: small-molecule microarray, 635 nm fluorescence, higher = more signal.
Test [20] in a line: probe aEGFR binding to arrayed compounds – biochemical, biotinylated probe, 635/667 nm fluorescence, primary screen (AID 1097).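 Also: probe is a biotinylated anti-EGFR antibody binding compounds printed on slides; score combines fluorescence near 667 nm and signal to noise of each spot.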 Particulars: small-molecule microarray, higher = more signal.

Active and inactive are the calls of the source.

Chain of Neurogenic locus notch homolog protein 3 (Homo sapiens) (Q9UM47 whole entry, looked up): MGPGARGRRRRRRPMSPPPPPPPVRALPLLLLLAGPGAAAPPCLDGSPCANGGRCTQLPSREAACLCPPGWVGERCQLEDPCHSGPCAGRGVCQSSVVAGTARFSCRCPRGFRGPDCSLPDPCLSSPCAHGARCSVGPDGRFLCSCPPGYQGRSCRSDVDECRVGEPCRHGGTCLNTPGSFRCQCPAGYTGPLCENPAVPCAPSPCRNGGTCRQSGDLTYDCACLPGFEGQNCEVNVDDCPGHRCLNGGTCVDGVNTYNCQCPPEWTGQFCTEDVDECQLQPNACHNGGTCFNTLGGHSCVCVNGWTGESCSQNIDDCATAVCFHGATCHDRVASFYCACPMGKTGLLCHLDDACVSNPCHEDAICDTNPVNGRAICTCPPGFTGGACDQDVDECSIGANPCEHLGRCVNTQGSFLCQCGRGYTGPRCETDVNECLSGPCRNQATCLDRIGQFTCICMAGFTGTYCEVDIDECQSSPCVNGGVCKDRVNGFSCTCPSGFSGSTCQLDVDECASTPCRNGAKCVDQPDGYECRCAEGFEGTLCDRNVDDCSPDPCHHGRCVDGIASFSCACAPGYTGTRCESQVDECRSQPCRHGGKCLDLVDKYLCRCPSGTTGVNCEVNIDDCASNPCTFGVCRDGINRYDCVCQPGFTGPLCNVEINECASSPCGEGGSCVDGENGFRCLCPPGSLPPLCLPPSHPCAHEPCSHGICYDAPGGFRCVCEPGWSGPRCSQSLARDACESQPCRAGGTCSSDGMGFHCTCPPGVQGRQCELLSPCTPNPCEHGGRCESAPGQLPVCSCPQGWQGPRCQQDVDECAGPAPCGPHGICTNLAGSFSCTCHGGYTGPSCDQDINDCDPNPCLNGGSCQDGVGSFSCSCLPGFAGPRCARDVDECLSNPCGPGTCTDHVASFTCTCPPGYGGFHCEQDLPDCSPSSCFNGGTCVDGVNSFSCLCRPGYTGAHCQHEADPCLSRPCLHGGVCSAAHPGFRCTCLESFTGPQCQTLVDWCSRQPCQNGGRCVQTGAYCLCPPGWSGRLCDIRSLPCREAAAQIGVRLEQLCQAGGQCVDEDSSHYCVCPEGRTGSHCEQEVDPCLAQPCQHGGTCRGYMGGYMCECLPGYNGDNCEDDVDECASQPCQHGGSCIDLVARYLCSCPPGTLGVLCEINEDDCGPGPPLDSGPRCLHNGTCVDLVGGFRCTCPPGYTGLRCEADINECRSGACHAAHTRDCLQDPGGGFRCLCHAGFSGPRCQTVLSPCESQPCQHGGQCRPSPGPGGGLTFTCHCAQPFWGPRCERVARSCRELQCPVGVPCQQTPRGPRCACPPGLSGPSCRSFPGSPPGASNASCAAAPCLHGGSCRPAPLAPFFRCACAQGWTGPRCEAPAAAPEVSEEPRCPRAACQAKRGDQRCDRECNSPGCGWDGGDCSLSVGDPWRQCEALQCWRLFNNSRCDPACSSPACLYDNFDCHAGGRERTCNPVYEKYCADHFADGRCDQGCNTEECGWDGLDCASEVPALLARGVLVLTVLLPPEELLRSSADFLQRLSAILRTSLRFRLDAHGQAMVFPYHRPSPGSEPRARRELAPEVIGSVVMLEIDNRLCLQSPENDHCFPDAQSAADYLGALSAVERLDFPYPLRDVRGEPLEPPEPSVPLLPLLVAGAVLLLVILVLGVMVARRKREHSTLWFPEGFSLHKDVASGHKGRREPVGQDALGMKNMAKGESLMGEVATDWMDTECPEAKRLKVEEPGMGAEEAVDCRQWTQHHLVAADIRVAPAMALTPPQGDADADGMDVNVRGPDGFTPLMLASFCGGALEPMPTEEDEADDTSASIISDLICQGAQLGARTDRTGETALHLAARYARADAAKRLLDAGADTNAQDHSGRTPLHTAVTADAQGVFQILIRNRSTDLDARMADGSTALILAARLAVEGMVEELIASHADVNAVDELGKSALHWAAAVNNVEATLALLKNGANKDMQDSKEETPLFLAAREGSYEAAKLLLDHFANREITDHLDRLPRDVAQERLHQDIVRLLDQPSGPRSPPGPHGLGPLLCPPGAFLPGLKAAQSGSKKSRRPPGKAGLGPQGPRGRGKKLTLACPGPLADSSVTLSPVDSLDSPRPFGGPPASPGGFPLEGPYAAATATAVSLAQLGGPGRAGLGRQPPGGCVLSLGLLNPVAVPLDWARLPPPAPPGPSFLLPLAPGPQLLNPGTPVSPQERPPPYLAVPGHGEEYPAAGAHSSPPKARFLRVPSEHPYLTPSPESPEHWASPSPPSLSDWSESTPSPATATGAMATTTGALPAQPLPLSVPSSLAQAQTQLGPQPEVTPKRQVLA

Consider `COc1ccc([Si](C)(C)[C@H]2[C@H](CC(=O)N(CCO)Cc3ccccc3)O[C@@]3(C(=O)N(C)c4ccccc43)[C@@H]2C)cc1`, for which the composite z-score in test [1] is -0.412; in test [2] it was 0.919; in test [3] it was 0.0248; in test [4], 0.877; in test [5], -0.0546; in [6], 0.67. In addition, the composite z-score is 0.938 in test [7]; 0.291 in test [9]; -0.21 in [10]; 1.31 in [11]; 1.93 in [15]; -0.186 in test [17]. Moreover, the composite z-score is 1.72 in test [18], 1.11 in test [19] and -0.0987 in [20]. Further, the z-score in [8] is -1.39 (inactive); in [12] it was -1.98 (inactive); in test [13], -1.24 (inactive); in [14], -0.712 (inactive); in [16] it was 1.41 (inactive).

With `COCCOC(=O)N1C(=O)[C@@]2(c3cc(C#CCC(C(=O)OC)C(=O)OC)ccc31)[C@H](C(=O)N1CCN(c3ncccn3)CC1)[C@H]1C(=O)O[C@H](c3ccccc3)[C@H](c3ccccc3)N1[C@@H]2c1ccc(O)cc1`, the composite z-score in test [1] is -0.0797; in [2], 1.47; in test [3] it was 0.0051; in test [4], 0.579; in test [5] it was 1.08; in [6] it was 1.07. Also, the composite z-score in [7] is 1.2; in test [9] it was -0.304; in [10], 0.0623; in [11] it was 1.54; in test [15], 2.23; in test [17] it was -0.0288. Besides, the composite z-score is 0.414 in test [18], 1.17 in test [19] and -0.0675 in test [20]. Also, the z-score in [8] is -0.24 (inactive); in test [12] it was -0.256 (inactive); in test [13], -1.38 (inactive); in test [14], 0.921 (inactive); in test [16] it was 3.19 (inactive).

With `CO[C@H]1O[C@H](CO)[C@@H](OC(=O)Nc2ccc(Oc3ccccc3)cc2)[C@H](OC(=O)Nc2ccccc2-c2ccccc2)[C@H]1OC(=O)Nc1ccccc1-c1ccccc1`, the composite z-score is -0.448 in [1]; 0.44 in test [2]; 0.104 in test [3]; 1.04 in test [4]; 1.51 in test [5]; 1.52 in test [6]. In addition, the composite z-score is 1.35 in test [7]; 0.33 in test [9]; -0.0672 in test [10]; 1.54 in test [11]; 3.28 in [15]; 0.218 in [17]. Further, the composite z-score in test [18] is 1.23; in test [19] it was 1.06; in [20], 0.242. For the same compound, the z-score is -0.441 (inactive) in [8]; 3.07 (inactive) in [12]; 1.84 (inactive) in test [13]; 0.792 (inactive) in [14]; 2.45 (inactive) in test [16].

With `COCCOC(=O)N1C(=O)[C@@]2(c3cc(C#CCNC(N)=O)ccc31)[C@H](c1ccc(OCCO)cc1)N1[C@H](c3ccccc3)[C@H](c3ccccc3)OC(=O)[C@H]1[C@@H]2C(=O)Nc1nc2ccccc2s1`, the composite z-score in test [1] was 1.02; in test [2] it was 0.208; in [3] it was -0.0399; in [4], 0.371; in test [5], -0.97; in [6], 0.396. Besides, the composite z-score was -0.757 in test [7]; 0.98 in test [9]; 0.136 in test [10]; 0.75 in test [11]; 0.376 in test [15]; 0.162 in test [17]. The results for the composite z-score in [18], in test [19] and in test [20] were 0.895, 0.865 and 0.0894, respectively. Further, the z-score was 3.98 (inactive) in test [8]; 1.55 (inactive) in test [12]; 1.11 (inactive) in test [13]; 3.55 (inactive) in [14]; 2.56 (inactive) in test [16].

Take `CC(C)=C1C(=O)C(c2ccccc2)=C2CN3C(=O)N(CCc4ccccc4)C(=O)[C@]3(Cc3ccccc3)[C@H]21`: the composite z-score was 0.5 in test [1]; -0.463 in [2]; -0.0612 in [3]; 0.103 in test [4]; -0.272 in test [5]; 0.0953 in [6]. Further, the composite z-score in test [7] is -0.318; in test [9], 0.0891; in test [10], -0.112; in [11], -0.632; in test [15], 1.15; in [17], 0.213. Besides, the composite z-score in test [18] is -0.974; in [19] it was -0.546; in [20] it was -0.138. Besides, the z-score is 0.438 (inactive) in test [8]; 0.637 (inactive) in [12]; 0.927 (inactive) in test [13]; 0.867 (inactive) in [14]; -0.901 (inactive) in test [16].
